Test results published in PubChem BioAssay (NCI).
This is part of a sample that, as a whole, favours compounds with a hit. Of some 83,000 tested, about 20% had one in any assay.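 48-hour exposure, single concentration, 96-well plates; percent growth endpoint where 0 means no net growth. Active: below 10.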 A number with no mark means an inactive call. Calls of active or inactive are those of the source.

Test system: MDA-MB-468 breast
Assay: NCI-60 one-dose screen, 48 h (100 = growth as untreated, 0 = no growth, -100 = all killed)
Details: 10 µM unless noted

Row | SMILES | growth
1 | Nc1nc(Nc2ccc(F)cc2)nn1C(=O)c1cc(Cl)ccc1Cl | 60.6%
2 | Cc1ccc2nc(N)nnc2c1 | 102%
3 | O=C(Nc1ccc(-n2cc(-c3ccncc3)c(-c3ccc(Cl)c(O)c3)n2)cc1)c1ccc(Cl)c(C(F)(F)F)c1 | -12% (active)
4 | CC(=O)Nc1nc(C(=O)N2N=C(C)/C(=C/c3ccc(Cl)cc3)C2=O)cs1 | 103%
5 | C/C(=N/NC(=O)Cn1c2ccccc2c2ccncc21)c1cccs1 | 105%
6 | COc1ccccc1/C=C1\COc2ccc(-c3ccccc3)cc2C1=O | 3.14% (active)
7 | CCCc1cc(=O)oc2c3c(c4c(c12)OC(C)(C)CC4)OC(C)[C@H](C)[C@@H]3O (some centres not stated) | 108%
8 | CCN(CC)CCCNCc1cc(-c2ccccc2)nc2cc(Cl)ccc12 | -25.7% (active)
9 | CC(C)n1nc(C#Cc2cccc(O)c2)c2c(N)ncnc21 | -44.2% (active)
10 | COc1ccc(C(C)=C(c2ccc(OCCN(C)C)cc2)c2ccc(OCCN(C)C)cc2)cc1 | -76.9% (active)
11 | CC(C)C1=C[C@@]23CC[C@@H]4[C@](C)(CCC[C@@]4(C)C(=O)N4CCCNCC4)[C@H]2C[C@@H]1[C@H]1C(=O)CCC(=O)[C@H]13 | 101%
12 | COc1ccc(C(=O)/C=C/c2cccc([N+](=O)[O-])c2)c(OC)c1 | -3.24% (active)
13 | CC1=C2[C@@H](CC1)[C@]1(C)O[C@@](C(C)C)(C[C@H]1OC(=O)[C@H](C)O)[C@H]2OC(=O)/C=C/c1ccccc1 | 86.9%
14 | CC(C)(c1ccccc1)c1cc(O)c(C(C)(C)c2ccccc2)cc1O | 26.4%
15 | C#Cc1nc(C2=C(C)C(OC(C)=O)/C(=N/OC(C)=O)C2)cs1 (configuration not stated) | -60.7% (active)
16 | C=C(CNCCc1ccc(O)cc1)[C@@H]1CC[C@]2(CO)CC[C@]3(C)[C@H](CC[C@@H]4[C@@]5(C)CCC(N)C(C)(C)[C@@H]5CC[C@]43C)[C@@H]12 (some centres not stated) | -88.4% (active)
17 | CCCS(=O)(=O)Nc1ccc(F)c(C(=O)c2c[nH]c3ncc(-c4ccc(Cl)cc4)cc23)c1F | 39.3%
18 | Cc1ccc(C(F)(F)F)cc1N1CCN(C(=O)[C@H]2C[C@H]2c2ccc(C(F)(F)F)nc2)CC1 | 65.6%
19 | C/C(=C\c1ccc([N+](=O)[O-])cc1)C(=O)O | 116%

Row | SMILES | growth
20 | O=C1Nc2ccccc2C1=NC1CCCCC1 | 102%
21 | O=C(Nc1ccc(F)cc1)Nc1ccc(CCO)cc1 | 105%
22 | CN(C)c1ccc(/C=N/N=C(\C#N)[S][Sn]([Cl])([c]2ccccc2)[c]2ccccc2)cc1 | -76.8% (active)
23 | COc1ccc(-c2nc3ccccn3c2/C=C/C(=O)c2cc(OC)c(OC)c(OC)c2)cc1OC | 8.94% (active)
24 | N#Cc1c(N)nc(Nc2nc3ccccc3[nH]2)nc1-c1ccc(Cl)cc1 | 111%
25 | CC(Oc1ccc(C(=O)O)cc1C(F)(F)F)c1ccc(Oc2ccccc2)cn1 (configuration not stated) | 97.3%
26 | CCOC(C)=N | 117%
27 | O=C(/C=C/c1cc2ccccc2[nH]c1=O)c1ccc(Cl)cc1 | 15.4%
28 | CCN(CC)CCCNc1cc(OC)c(OC)c2cccnc12 | 90.5%
29 | COc1ccc(C(=O)c2cc(OC)c3c(c2)OCO3)cc1O | 0.266% (active)
30 | CCC(c1ccc(O)cc1)C(CC)c1ccc(O)c(F)c1 (configuration not stated) | 69.5%
31 | O=C(N/N=C/c1ccc(O)cc1O)c1cccnc1 | 6.57% (active)
32 | CC(C)c1ccc(Nc2ccc3c(OCCCN4CCN(C)CC4)cccc3n2)cc1 | 66%
33 | COc1ccc(NC(=O)CSc2nc3ccccc3c(=O)n2Cc2cc(OC)c(OC)c(OC)c2)cc1 | 104%
34 | C[N+](C)(C)CCOC(OCC[N+](C)(C)C)(c1ccccc1)c1ccccc1 | 128%
35 | O=C(Nc1ccc(OCc2nnc(-c3ccc(Cl)cc3)o2)c(F)c1)Nc1ccc(Cl)c(C(F)(F)F)c1 | -24.8% (active)
36 | CCN(CC)CCOC(COc1cc(C)cc(C)c1)COc1cc(C)cc(C)c1 | 9.41% (active)
37 | COc1cc(/C=C2\COc3ccc(O)cc3C2=O)cc(OC)c1 | 54.1%
